Screening data: PubChem BioAssay, National Center for Advancing Translational Sciences (NCATS)
This is a sample that favours compounds with a hit; in the whole collection about 0.92% have one here.
TDP1 block – inhibitors of human tyrosyl-DNA phosphodiesterase TDP1; Q9NUW8; recombinant TDP1, AlphaScreen DNA substrate cleavage; Potency, µM (series often up to 130 µM), without a hit: top-dose activity change, negative = inhibition, most hits filed as inhibitors; 0.28% of 350,000 active; AID 485290; note: nearly all actives have a fitted effect of over 40% in size
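AlphaScreen read-out: signal falls as enzyme removes the 3' tyrosine-FITC from a 5'-biotinylated DNA oligo (15 nM, 5 min, RT). Enzyme was E. coli-made recombinant Tdp1 at 1 nM, exposed to compound for 15 min beforehand; beads 10 ug/ml, 10 min.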
FEN1 inh – inhibitors of human flap endonuclease 1. Recombinant FEN1 flap cleavage, fluorescence, 15 min. Potency, µM (doses to about 114 µM), for inactives: at the top dose activity change, negative = inhibition, usual class: inhibitors. 0.35% of 390,000 active. AID 588795; note: nearly all actives have a fitted effect of over 65% in size
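Nuclease activity of 10 nM FEN1 was measured after 15 min of room-temperature exposure to titrated compounds, by adding 50 nM flap substrate and reading plates at 0 and 15 min.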
RECQ1 inh – blocks DNA unwinding by human RECQ1; P46063; RECQ1 DNA unwinding, red fluorescence kinetic read; Potency, µM (top dose mostly 57.3 µM), without a hit: top-dose activity, negative = inhibition, usual class: inhibitors; 0.54% of 240,000 active; AID 2549;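 note: plate controls were vehicle for no effect and no enzyme for full effect; nearly all actives have a fitted effect of over 30% in size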
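RECQ1T1 50 nM; forked duplex (20 bp + 30-nt ss tails) 200 nM, ATP 2 mM final; pH 8.0, 2 mM MgCl2, 2.5 ug/ml poly(dI-dC); 15 min compound preincubation; discontinuous kinetic read over 2 h at RT.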
BLM inh – blocks DNA unwinding by human BLM helicase | P54132 | recombinant BLM DNA unwinding, fluorescence dequenching | Potency, µM (series often up to 56.1 µM), for the others: at the highest dose activity change, negative = inhibition, most hits filed as inhibitors | 0.2% of 350,000 active | AID 2528;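 note: plate controls were vehicle for no effect and no enzyme for full effect; nearly all actives have a fitted effect of over 35% in size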
APEX1 inh – blocks human APE1 abasic DNA cleavage. 0.35% of 350,000 active. recombinant APE1, TAMRA/BHQ-2 abasic DNA cleavage fluorescence. P27695. Potency, µM (highest dose often 65.8 µM), for the others: at the highest dose activity change, negative = inhibition, most hits filed as inhibitors;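 note: plate controls were vehicle for no effect and reference inhibitor for full effect; nearly all actives have a fitted effect of over 55% in size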
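0.75 nM APE1 + cpd, 15 min RT; start w/ 50 nM TAMRA/BHQ-2 THF-abasic dsDNA; kinetic fluor 525/598 nm ×3 reads @60 s; Δ(read3−read1); normalized to DMSO and NSC13755 control wells.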
Active calls of the source: *; i = inactive; ? = inconclusive; . = no result shown; [ ] = dose if it differs, or a comment. Calls come from the whole dose curve; as a rule, active = well fitted curve in the direction sought with a large enough effect; inconclusive = small, poorly fitted or top-dose-only effect, or another doubt; inactive = no such curve, though single readings can be large; an effect the other way counts as inactive or inconclusive. Unless noted, % is set by controls: 0 for no effect and ±100 for the full control effect; potency is the fitted concentration of half-maximal effect.

SMILES | TDP1 block | FEN1 inh | RECQ1 inh | BLM inh | APEX1 inh
COc1ccc(/C=N/NC(=O)c2ccccc2OC)cc1COc1ccccc1[N+](=O)[O-] | 1.1% | 2.9% | . | ? | 2.1%
O=C(O)c1cc(-c2ccc(/C=c3\sc4nc5ccc(Br)cc5n4c3=O)o2)ccc1Cl | . | . | . | -26.9% | 2.67µM*
O=C(CNC(=O)c1ccncc1)OC(C(=O)Nc1cc(C(F)(F)F)ccc1Cl)c1ccccc1 (configuration not stated) | -0.1% | . | . | . | .
N#C/C(=C\c1ccc(-c2cc(Cl)ccc2Cl)o1)C(=O)Nc1ccccc1C(=O)O | -5.7%[12.3 µM] | ? | . | 11.2µM* | .
O=C(NCc1nnc(-c2cc3ccccc3[nH]2)o1)c1ccccc1 | -2.4% | . | . | . | .
O=C(O)c1cccc(-c2ccc(/C=N/Nc3ccc([N+](=O)[O-])cc3)o2)c1 | 2.6% | -29.8% | -1.4% | -17.7% | -4.6%
CN(C)c1ncc2nc(-c3ccc(Cl)cc3)c(=O)n(Cc3ccc(F)cc3)c2n1 | . | . | -5.6% | 1.1% | 31.6µM*
Cc1ccc(NC(=O)COC(=O)CCC2CCCC2)c(Br)c1 | 56.2µM* | -15.4% | . | . | 5.6%
CCCCCCCCCC[n+]1ccc(/C=C/c2c(C)[nH]c3ccccc23)cc1 | . | 79.4µM* | . | . | .
CSc1nc(-c2cccs2)c(C#N)c(=O)[nH]1 | 5.7% | -8.1% | -9.3% | -5.1% | 2.3%
COc1cc(C(C)C)c2c(c1)S(=O)(=O)N(COc1cc(=O)n3cccc(OCCN4CCCCC4)c3n1)C2=O | 16.7% | . | -12.3% | -0.5% | -2.5%
Cn1c(SCC(=O)NCc2ccco2)nc2ccccc2c1=O | 1.0% | -7.4% | 9.1% | -0.1% | 11.8%
CCC(CO)[n+]1c(C)cc(/C=C2\Sc3ccccc3N2Cc2ccccc2)cc1C (configuration not stated) | 4.4% | 50.1µM* | ? | 0.1% | -8.2%
CCCCC(NC(=O)Cc1c(C)c2cc3c(C)c(C)oc3c(C)c2oc1=O)C(=O)O (configuration not stated) | . | 5.3% | . | 2.5% | 12.8%
CN(C)c1ccc(C=c2c3ccccc3n3c2cc(-c2ccc(Cl)cc2)[n+]3C)cc1 | . | 22.4µM* | . | . | .
O=C(O)COc1ccc2c(c1)O/C(=C\c1ccco1)C2=O | . | ? | . | -9.1% | 13.4µM*
CN(/N=C/c1ccc(N(C)C)cc1)C1=NS(=O)(=O)c2ccccc21 | . | -2.3% | . | 34.9% | 23.8µM*
NCc1ccccc1CC(=O)N[C@@H]1C(=O)N2C(C(=O)O)=C(CSc3nnnn3CC(=O)O)CS[C@@H]12 | 10µM* | . | 1.3%[25.9 µM] | 1.5%[21.4 µM] | .
CCC1=Nc2cc(C(=O)NCCc3ccccc3)ccc2Sc2ccc(Cl)cc21 | 0.0% | 6.4% | . | -3.7% | .
CC1(C)CC(=O)c2cc(C(=O)Nc3ccc(Cl)cc3)c(=O)[nH]c2C1 | 3.6% | 19.5% | . | -5.4% | .
COc1cc(/C=C2\SC(=S)N(Nc3ncc(C(F)(F)F)cc3Cl)C2=O)ccc1O | 8.8% | ? | 28.2µM* | -19.8% | ?
COc1ccc(Nc2nc(Nc3ccc(OC)cc3OC)nc(N3CCOCC3)n2)c(OC)c1 | . | -12.7% | . | -15.7% | .
O=C(Cn1c(=O)n(Cc2nc(-c3ccccc3)no2)c(=O)c2cc3c(cc21)OCO3)Nc1cccc(C(F)(F)F)c1 | 0.0% | -2.7% | . | -7.2% | .
O=c1[nH]c2ccc(S(=O)(=O)N3CCN(c4ccccc4)CC3)cc2[nH]c1=O | -11.8% | 56.2µM* | -8.9% | ? | -4.8%
COc1cc2nc(N3CCCCC3)nc(NC3CCN(Cc4ccccc4)CC3)c2cc1OC | . | 39.8µM* | . | . | .
SMILES | TDP1 block | FEN1 inh | RECQ1 inh | BLM inh | APEX1 inh
COc1ccc(CCNC(=O)Cn2c(=O)n(-c3ccc(OC)c(OC)c3)c(=O)c3ccccc32)cc1OC | 0.9% | -12.2% | . | -8.1% | .
O=C(Nc1cc(Cl)ccc1Cl)c1cc([N+](=O)[O-])cc(Br)c1O | 2.4% | 50.1µM* | . | . | .
CN(C)c1ccc(/C=C2\C=Cc3cc([N+](=O)[O-])ccc32)cc1 | . | 1.0% | . | . | .
CCOC(=O)C1=C(O)/C(=C\c2cccs2)N=C1C | -1.1% | 3.1% | -4.4% | -5.3% | -2.3%
c1coc(CNc2ncnc3c2nc2n3CCCC2)c1 | . | -3.5% | . | . | .
O=C1OC(c2ccccc2)(c2cc(Br)c(O)c(Br)c2)c2ccccc21 (configuration not stated) | . | -6.2% | . | . | .
O=C(NCCCN1CCCCCC1)c1cc2c(=O)oc3ccccc3c2s1 | -2.4% | 70.8µM* | . | 48.5% | -5.4%
COc1cc(F)c(S(=O)(=O)N2CCN(S(=O)(=O)c3ccc4c(c3)OCCO4)CC2)c(F)c1 | 0.9% | . | . | . | .
CC1CCCCC1NC(=O)COC(=O)c1c2c(nc3ccccc13)/C(=C\c1ccco1)CC2 (configuration not stated) | . | 50.1µM* | . | . | .
COc1cc(O)c(C(=O)/C=C/c2ccc(O)c(OC)c2)c(OC)c1 | 10µM* | . | -17.4% | -4.5% | ?
COc1cccc(NC(=O)CN(C)C(=O)c2cc(-c3ccco3)nc3ccccc23)c1 | -13.1%[0.505 µM] | -22.8% | . | . | 10.6µM*
O=C1COc2cc(S(=O)(=O)NCc3ccco3)c(Cl)cc2N1 | 56.2µM* | -17.7% | . | -12.0% | -20.2%
CCOc1ccccc1Nc1cc(C)c2cccc(C)c2n1 | . | -21.0% | . | -11.7% | 32.5%
CCOC(=O)C1CCN(c2nc(N)c3c(N)nc(SCC(=O)O)cc3c2C#N)CC1 | 28.2µM* | 44.7µM* | ? | 25.1µM* | ?
Cc1ccc(-c2nnc(Nc3ccc(Br)cc3)c3ccccc23)cc1S(=O)(=O)NCc1nc2ccccc2[nH]1 | . | -9.6% | . | -8.8% | .
CC(=O)c1ccccc1NS(=O)(=O)c1cccc2nsnc12 | . | -10.2% | . | -14.2% | 5.32µM*
